# Laboratory results as given in publication PMC8384837, “Expanding the binding specificity for RNA recognition by a PUF domain”.
# Assays:
# Assay in all cases: yeast three-hybrid, YBZ-1, SC-Leu-His + 0.5 mM 3-AT, 4 days
# Settings in all cases: tags: N-Gal4 AD-HA kept; label: inside an RPR1-promoter hybrid RNA with tandem MS2 sites; ssRNA
# PUM1 PUF domain R3-RTA = PUM1 PUF domain R3-RTA (Homo sapiens, UniProt Q14671 828-1176, C935R;R936T;Q939A)
# Method in brief: (§1)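 Matching RNA elements and Pumilio-1 PUF domain libraries, randomized at the three base-contacting residues of every repeat, were co-expressed from a centromeric plasmid in strain YBZ-1 (LexA–MS2 coat fusion, HIS3 reporter). The repeat regions were PCR-amplified and Illumina-sequenced from cells grown four days on SC-Leu (input) or SC-Leu-His + 0.5 mM 3-AT (selection). The interaction score is the log change in variant frequency from input to selection. It is computed in log2, with a pseudocount of 1 for absent variants.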
# PUM1 PUF domain R3-YFV = PUM1 PUF domain R3-YFV (Homo sapiens, UniProt Q14671 828-1176, C935Y;R936F;Q939V)
# PUM1 PUF domain R3-YFV, sequence (Q14671 828-1176 C935Y/R936F/Q939V): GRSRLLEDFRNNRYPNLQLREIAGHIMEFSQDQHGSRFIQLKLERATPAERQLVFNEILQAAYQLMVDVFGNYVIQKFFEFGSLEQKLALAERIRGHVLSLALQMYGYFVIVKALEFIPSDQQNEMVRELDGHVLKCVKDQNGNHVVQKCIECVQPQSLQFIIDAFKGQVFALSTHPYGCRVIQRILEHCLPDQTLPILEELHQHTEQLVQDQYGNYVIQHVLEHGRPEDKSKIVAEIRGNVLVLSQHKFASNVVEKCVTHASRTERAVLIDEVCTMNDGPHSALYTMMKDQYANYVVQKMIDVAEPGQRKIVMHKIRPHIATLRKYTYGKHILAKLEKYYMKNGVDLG
# Method in brief: as §1
# PUM1 PUF domain R8-LFN = PUM1 PUF domain R8-LFN (Homo sapiens, UniProt Q14671 828-1176, N1122L;Y1123F;Q1126N)
# PUM1 PUF domain R8-LFN, sequence (Q14671 828-1176 N1122L/Y1123F/Q1126N): as the sequence (Q14671 828-1176 C935Y/R936F/Q939V) above, with Y108C, F109R, V112Q, N295L, Y296F, Q299N counted along it
# Method in brief: as §1
# PUM1 PUF domain R4-RVF = PUM1 PUF domain R4-RVF (Homo sapiens, UniProt Q14671 828-1176, N971R;H972V;Q975F)
# PUM1 PUF domain R4-RVF, sequence (Q14671 828-1176 N971R/H972V/Q975F): as the sequence (Q14671 828-1176 C935Y/R936F/Q939V) above, with Y108C, F109R, V112Q, N144R, H145V, Q148F counted along it
# Method in brief: as §1
# PUM1 PUF domain R5-PRV = PUM1 PUF domain R5-PRV (Homo sapiens, UniProt Q14671 828-1176, C1007P;Q1011V)
# PUM1 PUF domain R5-PRV, sequence (Q14671 828-1176 C1007P/Q1011V): as the sequence (Q14671 828-1176 C935Y/R936F/Q939V) above, with Y108C, F109R, V112Q, C180P, Q184V counted along it
# Method in brief: as §1
# PUM1 PUF domain R3-LFN = PUM1 PUF domain R3-LFN (Homo sapiens, UniProt Q14671 828-1176, C935L;R936F;Q939N)
# PUM1 PUF domain R3-LFN, sequence (Q14671 828-1176 C935L/R936F/Q939N): as the sequence (Q14671 828-1176 C935Y/R936F/Q939V) above, with Y108L, V112N counted along it
# Method in brief: as §1
# PUM1 PUF domain R3-RTA, sequence (Q14671 828-1176 C935R/R936T/Q939A): as the sequence (Q14671 828-1176 C935Y/R936F/Q939V) above, with Y108R, F109T, V112A counted along it
sequence,measurement,setting,value
GGCUAGAACUAGUGGAUCCCCCGGCGCCCGGCGGCUCGAGCCCGGGUAAGUGUAAUUAGUCUGCAUGCCGCCGGGCGCCAUGCCUGCAGGUCGACUCUAGAAAACAUG,binding signal,PUM1 PUF domain R3-RTA,3.27 log2 enrichment (interaction score)
same,binding signal,PUM1 PUF domain R3-YFV,0.45 log2 enrichment (interaction score)
GGCUAGAACUAGUGGAUCCCCCGGCGCCCGGCGGCUCGAGCCCGGGUAAGCGUAAAUAGUCUGCAUGCCGCCGGGCGCCAUGCCUGCAGGUCGACUCUAGAAAACAUG,binding signal,PUM1 PUF domain R8-LFN,2.16 log2 enrichment (interaction score)
GGCUAGAACUAGUGGAUCCCCCGGCGCCCGGCGGCUCGAGCCCGGGUAAGUGUAAAUAGUCUGCAUGCCGCCGGGCGCCAUGCCUGCAGGUCGACUCUAGAAAACAUG,binding signal,PUM1 PUF domain R8-LFN,0.52 log2 enrichment (interaction score)
same,binding signal,PUM1 PUF domain R3-YFV,1.56 log2 enrichment (interaction score)
same,binding signal,PUM1 PUF domain R4-RVF,2.93 log2 enrichment (interaction score)
same,binding signal,PUM1 PUF domain R5-PRV,3.15 log2 enrichment (interaction score)
GGCUAGAACUAGUGGAUCCCCCGGCGCCCGGCGGCUCGAGCCCGGGUAAGUGUAAGUAGUCUGCAUGCCGCCGGGCGCCAUGCCUGCAGGUCGACUCUAGAAAACAUG,binding signal,PUM1 PUF domain R3-YFV,4.24 log2 enrichment (interaction score)
same,binding signal,PUM1 PUF domain R3-LFN,5.99 log2 enrichment (interaction score)
